Only a selection was taken, and hits are over-represented in it overall.
IDE exosite inh – exo-site inhibitors of human insulin-degrading enzyme. P14735. purified IDE, FL-6b probe fluorescence polarization; hits give low values. z-score at 20 µM. 17,000 compounds, 6.3% hits. AID 1259349;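 active = z-score of -3 or lower, meaning strong loss of probe binding signal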;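 also: His-tagged human IDE residues 42-1019 made in E. coli with 30 nM FL-6b probe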
* hit, by the source's call; ! = not active in a repeat.

CCCC#Cc1ccc([C@@H]2[C@@H](CO)N3CCCCN(S(C)(=O)=O)C[C@H]23)cc1 was read as IDE exosite inh 2.2.
`CCC(=O)N1C[C@H]2[C@@H](c3ccccc31)[C@@H](CO)N2C(=O)CC1CC1` gave IDE exosite inh 2.9.
OC[C@H]1[C@H](c2ccc(C#Cc3ccccc3F)cc2)[C@@H]2CN(Cc3cncnc3)CCCCN12 was read as IDE exosite inh -2.3.
Screening N#C[C@@H]1[C@H](c2ccc(C#Cc3ccccc3F)cc2)[C@H](CO)N1C(=O)c1cccnc1 returned IDE exosite inh -1.7.
`OC[C@H]1[C@H](c2ccc(-c3ccccc3)cc2)[C@H]2CN(Cc3ccccn3)CCCCN21` gave IDE exosite inh -1.8.
For COc1cccc(C#Cc2ccc([C@@H]3[C@@H](C#N)N(C(=O)C4CCC4)[C@H]3CO)cc2)c1 the results were IDE exosite inh 1.5.
Screening COc1ccc2c3c(n(C)c2c1)[C@@H](CO)N(Cc1cccnc1)CC31CCN(C(=O)NC(C)C)CC1 returned IDE exosite inh -5.9*.
Screening O=C(C[C@@H]1CC[C@H](NC(=O)CN2CCOCC2)[C@H](CO)O1)NC1CCC1 returned IDE exosite inh -0.12.
Screening O=C(C1CCC1)N1CC(=O)N2[C@@H](CO)[C@H](c3ccc(C#Cc4cccc(F)c4)cc3)[C@@H]2C1 returned IDE exosite inh -3.4*.
For COc1ccc(-c2ccc([C@@H]3[C@@H](CO)N(C(=O)c4cccc(F)c4)[C@H]3C#N)cc2)cc1 the results were IDE exosite inh 11.
Cc1cccc(S(=O)(=O)N2CCCCN3[C@H](CO)[C@H](c4ccc(-c5ccncc5)cc4)[C@@H]3C2)c1 was read as IDE exosite inh 1.5.
COc1ccc(-c2ccc([C@@H]3[C@H]4CN(C(=O)C5CCOCC5)CC(=O)N4[C@H]3CO)cc2)cc1 was read as IDE exosite inh -1.5.
O=C(c1ccccc1F)N1C[C@H]2[C@@H](c3ccccc31)[C@@H](CO)N2Cc1ccc2c(c1)OCO2 was read as IDE exosite inh -0.92.
Screening O=C(Nc1ccccc1F)N1CC(=O)N2[C@H](CO)[C@@H](c3ccc(-c4cccnc4)cc3)[C@H]2C1 returned IDE exosite inh -1.1.
For O=C(NC1CCCC1)N1CC(=O)N2[C@@H](CO)[C@H](c3ccc(-c4cccnc4)cc3)[C@@H]2C1 the results were IDE exosite inh -4.9*.
For COc1cccc(-c2ccc([C@H]3[C@@H](C#N)N(C(=O)Cc4ccccc4)[C@@H]3CO)cc2)c1 the results were IDE exosite inh -3.8*.
CC(=O)N(C)C[C@H]1[C@@H](c2ccc(C#CC(C)C)cc2)[C@@H](CO)N1C(=O)C1CCC1 was read as IDE exosite inh 1.6.
Screening OC[C@H]1[C@H](c2ccc(C#CC3(O)CCCC3)cc2)[C@H]2CN(Cc3ccncc3)CCCCN21 returned IDE exosite inh 2.
Cc1ccccc1-c1ccc([C@H]2[C@H]3CN(C(=O)Nc4ccc(F)cc4)CCCCN3[C@H]2CO)cc1 was read as IDE exosite inh 3.4.
For CC(C)C#Cc1ccc([C@@H]2[C@@H](CO)N3CCCCN(C(=O)NC(C)C)C[C@H]23)cc1 the results were IDE exosite inh 0.57.
For OC[C@@H]1[C@H](c2ccc(-c3ccncc3)cc2)[C@@H]2CN(Cc3ccccn3)CCCCN12 the results were IDE exosite inh 4.1.
Screening Cc1cccc(-c2ccc([C@@H]3[C@H]4CN(C(=O)NC5CCCCC5)CC(=O)N4[C@H]3CO)cc2)c1 returned IDE exosite inh -16*.
For COc1ccc(-c2ccc([C@@H]3[C@@H](CO)N4C(=O)CN(C(=O)C5CCC5)C[C@H]34)cc2)cc1 the results were IDE exosite inh -0.21.
`O=C1CN(S(=O)(=O)Cc2ccccc2)C[C@H]2[C@@H](c3ccc(C#Cc4ccccc4)cc3)[C@@H](CO)N12` gave IDE exosite inh -3.5*.
`O=C(c1ccncc1)N1C[C@H]2[C@@H](c3ccccc31)[C@@H](CO)N2Cc1ccccc1F` gave IDE exosite inh 1.8.
C[C@@H]1CN([C@H](C)CO)C(=O)c2ccccc2-c2ccccc2CO[C@@H]1CN(C)S(=O)(=O)Cc1ccccc1 was read as IDE exosite inh 1.1.
`CCCC#Cc1ccc([C@@H]2[C@H]3CN(C(=O)c4cccnc4)CC(=O)N3[C@H]2CO)cc1` gave IDE exosite inh -0.027.
Screening COc1cccc(CNC(=O)C[C@H]2CC[C@@H]3[C@@H](COc4ccc(NC(=O)c5cccs5)cc4C(=O)N3C)O2)c1 returned IDE exosite inh -0.15.
For Cn1cnc(S(=O)(=O)N2CCCCN3[C@H](C2)[C@H](c2ccc(-c4cccc(F)c4)cc2)[C@@H]3CO)c1 the results were IDE exosite inh 3.3.
COCC(=O)N1CC(=O)N2[C@H](C1)[C@H](c1ccc(-c3ccccc3F)cc1)[C@@H]2CO was read as IDE exosite inh 0.35.
For Cc1cccc(-c2ccc([C@@H]3[C@@H](CO)N4CCCCN(C(=O)c5ccc6c(c5)OCO6)C[C@H]34)cc2)c1 the results were IDE exosite inh 0.5.
Screening C[C@@H](O)C#Cc1ccc([C@H]2[C@H](CO)N3CCCCN(CC4CCOCC4)C[C@@H]23)cc1 returned IDE exosite inh 1.2.
For Cc1noc(C)c1NC(=O)N(C)C[C@@H]1OCc2cnnn2CCCC(=O)N([C@H](C)CO)C[C@H]1C the results were IDE exosite inh -0.59.
`CCCNC(=O)Nc1ccc2c(c1)OC[C@@H](C)N(C(=O)C1CCOCC1)C[C@H](C)[C@H](OC)CN(C)C2=O` gave IDE exosite inh 0.21.
Cc1ccc(S(=O)(=O)N2C[C@@H]3N[C@H](C2)C3c2ccc(-c3ccc(C(=O)N(C)C)cc3)cc2)cc1 (stereo partly specified) was read as IDE exosite inh 1.1.
`CCS(=O)(=O)N1CC(=O)N2[C@H](C1)[C@@H](c1ccc(C#Cc3cccc(F)c3)cc1)[C@@H]2CO` gave IDE exosite inh -1.6.
`C/C=C/c1ccc([C@H]2[C@H]3CN(S(=O)(=O)c4cccs4)CCCCN3[C@H]2CO)cc1` gave IDE exosite inh 0.0074.
`COc1ccccc1-c1ccccc1[C@@H]1[C@H](C#N)N(C(=O)C2CCOCC2)[C@H]1CO` gave IDE exosite inh -1.7.
Cc1cccc(-c2ccc([C@@H]3[C@H]4CN(C(=O)c5cccnc5)CCCCN4[C@H]3CO)cc2)c1 was read as IDE exosite inh -15*.
Screening COc1cccc(C#Cc2ccc([C@H]3[C@@H](CO)N4C(=O)CN(C(=O)C5CC5)C[C@@H]34)cc2)c1 returned IDE exosite inh -4.9*.
`CC(=O)N1CCCCN2[C@@H](CO)[C@@H](c3ccc(-c4ccc(C)cc4)cc3)[C@@H]2C1` gave IDE exosite inh 1.1.
For O=S(=O)(c1ccccc1)N1C[C@@H]2N[C@H](C1)C2c1ccc(-c2ccc(F)cc2)cc1 (stereo partly specified) the results were IDE exosite inh 3.
Screening O=C(Nc1ccccc1F)N1CC(=O)N2[C@H](C1)[C@H](c1ccc(C#CC3CC3)cc1)[C@@H]2CO returned IDE exosite inh -0.16.
For O=C(c1ccc(F)cc1)N1CC(=O)N2[C@H](C1)[C@H](c1ccc(-c3ccccc3)cc1)[C@@H]2CO the results were IDE exosite inh 1.8.
For CCCNC(=O)N1C[C@@H]2N[C@H](C1)C2c1ccc(-c2cccc(OC)c2)cc1 (stereo partly specified) the results were IDE exosite inh -3.9*!.

Screening data: PubChem, Broad Institute
